Screening data (PubChem BioAssay)
CF NFkB block = inhibitors of PAF-induced NF-kB signaling, primary screen, cell-based, GFP fluorescence, uHTS. KKLEB NF-kB-GFP reporter, GFP fluorescence overnight. inhibition, % at 5 µM. hit rate 0.86% among 360,000. AID 588850, 2011;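 active = at least 50% inhibition at 5 µM, scaled per plate between neutral and stimulator controls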;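 also: PAF is a Pseudomonas aeruginosa culture filtrate used as stimulus; plate controls were PAF-stimulated DMSO wells for no effect and unstimulated DMSO wells for full effect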
KKLEB tox = cytotoxicity in KKLEB CF airway cells, primary screen, cytotoxicity control for CF NF-kB inhibitor project, cell-based, uHTS, fluorescence assay plates; KKLEB CF airway cells viability, ATPlite luminescence, overnight; stronger effect = lower value; cells stimulated with P. aeruginosa culture filtrate; activity change (cytotoxicity), % at 5 µM; hit rate 0.36% among 360,000; AID 602141, 2011;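 active = corrected activity change at or below -50% at 5 µM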
TWEAK Fn14 block = inhibitors of TWEAK-Fn14 signaling, primary screen, luciferase reporter cells, uHTS. hit rate 2% among 360,000. TWEAK-stimulated Fn14 reporter cells, luciferase luminescence, 8 h. inhibition, % at 10 µM. AID 1159606, 2016; in the data active = inhibition above about 50%
TROY NFkB inh = inhibitors of TROY-driven NF-kB signaling, primary screen, Q293 LMP1-TROYcd cells, NF-kB luciferase, uHTS | Q293 LMP1-TROYcd NF-kB luciferase reporter, 4 h | inhibition, % at 10 µM | hit rate 0.98% among 360,000;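 active = compounds whose plate-normalised and pattern-corrected inhibition of the luciferase reporter signal at the single screening dose is 50% or more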
Peg3 prom inh = Peg3 promoter-driven luciferase inhibitors, primary screen, cell-based, HeLa, luciferase luminescence | HeLa PEG-Prom luciferase reporter, overnight | inhibition, % at 20 µM | hit rate 1.7% among 360,000 | AID 588405, 2011;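 active = inhibition of at least 50% at 20 µM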
HIF-2a inh = HIF-2a reporter inhibitors, primary screen, luminescence, 786-0 RCC cells; 786-0 RCC cells HIF-2a reporter, luciferase luminescence, overnight; inhibition, % at 18.8 µM; hit rate 0.72% among 360,000; AID 624352, 2012;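 active = inhibition of the luminescence signal of 40% or more relative to plate controls, in a single-dose primary screen at 18.75 µM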
* hit, by the source's call; ! = not active in a repeat. Sampled rows, rich in hits. Any-hit rate of the full collection: about 4%.

SMILES	CF NFkB block	KKLEB tox	TWEAK Fn14 block	TROY NFkB inh	Peg3 prom inh	HIF-2a inh
COC(=O)c1cc(C(=O)c2cc(Cl)ccc2O)coc1=N	-12.1	-5.4	70.2*	4.1	18.6	24.0
CCc1ccc(CNC(=O)c2ccc3nc(C4CCCCC4)oc3c2)nc1	-9.4	-3.1	-14.4	-12.7	-47.2	-99.4
CC(C)CC1C(=O)N(Cc2cn(CCC3OCCCO3)nn2)CCS(=O)(=O)N1Cc1ccc(-c2ccc(Cl)cc2)cc1 (configuration not stated)	6.6	-12.3	16.7	6.0	21.7	2.7
O=c1c2ccccc2nc(-c2ccco2)n1CCc1ccc(O)cc1	-17.4	5.8	63.9*	32.9	43.0	20.6
C=CCn1c(C)cc(C(=O)CSc2nnc3c(Cl)cc(Cl)cn23)c1C	-6.2	-69.7*	26.4	16.5	-5.6	-14.3
Nn1cnnc1N/N=C/c1ccc(Cl)c([N+](=O)[O-])c1	8.7	2.2	20.7	-3.5	5.3	10.9
CC1(C)CCCN(C(=O)c2ccc3c(c2NCCO)C(=O)c2ccccc2C3=O)C1	-1.8	-0.6	25.3	8.9	23.0	40.3*
COc1ccc(/C(O)=C2/C(=O)C(=O)N(Cc3ccco3)C2c2cccs2)cc1 (configuration not stated)	1.7	1.4	-10.0	-37.3	-116.3	-128.5
O=C(c1cc(-c2ccc3c(c2)OCO3)on1)N1CCN(c2ccccc2)CC1	10.4	-5.5	21.8	65.0*	-298.4	-259.6
CCOC(=O)C1(C(N)=O)OC1(c1ccc(Cl)cc1)c1ccccc1Cl (configuration not stated)	-9.2	9.6	20.9	-9.1	69.3*	-1.1
CC(C)c1nnc(NC(=O)C2CCN(C(=O)Nc3ccccc3)CC2)s1	-4.2	1.8	0.3	-15.7	-8.1	32.9
C/C(=C\c1ccc(C(=O)O)cc1)c1ccc2c(c1)C(C)(C)CCC2(C)C	91.0*	-9.0	12.0	31.5	0.8	30.8
CCCCNc1c(-c2ccc(OC)c(SC3CCCCC3)c2)nc2ccc(C)cn12	22.4	-6.2	59.2*!	13.1	97.9*	-49.8
CCOc1cc(N2CCOCC2)c(OCC)cc1NC(=O)c1cnccn1	13.8	-17.7	-16.1	1.4	5.5	11.8
CCOC(=O)c1c(NC(=O)COC(=O)Cc2n[nH]c(=O)c3ccccc23)sc(C(=O)NC)c1C	14.7	-4.0	-8.4	18.4	3.1	15.4
Cc1ccc(-n2ncc(C(=O)Nc3cc(Cl)cc(Cl)c3)c2C2CCNCC2)cc1C	37.1	-41.6	-4.0	-6.0	59.5*	-15.1
CCOC(=O)c1c(-c2ccccc2)csc1NC(=O)CSc1nnc(C)s1	5.9	-17.2	78.9*	38.5	9.6	18.2
CC(=O)c1c(C)[nH]c(C)c1C(C)=O	4.1	-5.3	62.1*	9.9	-0.3	-15.7
COc1cccc(/C=N/NC(=O)C(=O)N/N=C/c2cccc(OC)c2O)c1O	12.3	-11.2	-16.1	9.1	16.6	5.8
O=S(=O)(Nc1ccc(O)c(Sc2nc3ccccc3s2)c1)c1cccc2ccccc12	23.0	1.7	50.3*	67.5*	-33.5	25.5
O=C(NC1CCCCC1)c1sc(=S)n2c1[nH]c(=O)c1ccccc12	49.7	-25.7	-12.1	60.1*	29.3	3.6
COC(=O)c1sccc1N/N=C/c1cccc(OC)c1O	-12.5	6.5	63.0*	42.8	-19.5	-81.6
Cc1ccc2oc(/N=C(\N)NC(=O)C3CC3)nc2c1	-8.5	-1.0	64.3*	30.9	-149.8	-122.7
CCN(CC)c1ccc(S(=O)(=O)N2CCOCC2)cc1NC(=O)CSc1ccccc1	-13.9	-1.3	11.9	-2.7	18.6	7.0
O=C(O)c1ccc(NNC(=S)Nc2cc(C(F)(F)F)ccc2Cl)cc1	0.5	13.2	68.6*	47.1	25.7	-6.0
NS(=O)(=O)OCc1ccc(C(F)(F)F)cc1	24.3	-14.2	-20.8	1.8	0.5	-9.4
